# Assay results from PubChem BioAssay (NCATS).
# Records with an inconclusive call do not appear. Where a call stands in place of a potency, no number is given. Calls of active or inactive are those of the source. The call rests on the fitted dose curve; in most records, active means well fitted inhibition curve with a large enough effect; inconclusive means small, poorly fitted or top-dose-only effect; inactive means flat fitted curve, though single readings scatter.
# Target: Voltage-gated inwardly rectifying potassium channel KCNH2 (Homo sapiens) (UniProt Q12809)
# Sequence (Q12809 whole entry, looked up): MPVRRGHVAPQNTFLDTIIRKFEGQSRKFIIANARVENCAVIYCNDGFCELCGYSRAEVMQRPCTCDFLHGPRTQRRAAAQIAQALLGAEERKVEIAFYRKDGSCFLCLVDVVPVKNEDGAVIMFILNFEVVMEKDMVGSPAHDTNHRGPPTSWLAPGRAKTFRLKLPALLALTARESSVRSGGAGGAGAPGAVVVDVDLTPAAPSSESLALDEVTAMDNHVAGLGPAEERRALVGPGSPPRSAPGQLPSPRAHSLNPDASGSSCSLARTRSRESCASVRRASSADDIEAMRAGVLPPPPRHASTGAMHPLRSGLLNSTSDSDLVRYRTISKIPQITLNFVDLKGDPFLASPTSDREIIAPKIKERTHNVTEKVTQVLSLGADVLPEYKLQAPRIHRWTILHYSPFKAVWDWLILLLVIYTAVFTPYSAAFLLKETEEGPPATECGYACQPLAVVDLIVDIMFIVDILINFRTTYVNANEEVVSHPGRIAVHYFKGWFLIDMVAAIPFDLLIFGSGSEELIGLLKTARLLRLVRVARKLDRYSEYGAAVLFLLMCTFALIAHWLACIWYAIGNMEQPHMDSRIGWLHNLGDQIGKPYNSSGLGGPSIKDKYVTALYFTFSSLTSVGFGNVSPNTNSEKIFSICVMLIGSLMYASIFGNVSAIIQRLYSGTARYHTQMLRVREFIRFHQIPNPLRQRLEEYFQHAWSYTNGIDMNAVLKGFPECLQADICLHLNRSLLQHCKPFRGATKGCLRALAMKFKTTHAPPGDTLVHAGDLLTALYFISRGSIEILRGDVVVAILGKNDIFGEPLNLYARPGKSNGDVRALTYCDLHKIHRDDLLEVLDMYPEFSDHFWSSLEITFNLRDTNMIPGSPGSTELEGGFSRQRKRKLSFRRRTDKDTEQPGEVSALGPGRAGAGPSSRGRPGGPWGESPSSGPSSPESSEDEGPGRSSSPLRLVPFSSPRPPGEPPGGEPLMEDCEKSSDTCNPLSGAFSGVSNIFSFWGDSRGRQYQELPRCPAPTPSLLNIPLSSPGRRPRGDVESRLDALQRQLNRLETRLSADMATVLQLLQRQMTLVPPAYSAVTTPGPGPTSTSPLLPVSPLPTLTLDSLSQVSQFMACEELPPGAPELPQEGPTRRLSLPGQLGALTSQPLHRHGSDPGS
# Assay: qHTS Assay for Small Molecule Inhibitors of the Human hERG Channel Activity (AID 588834);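 further: lower thallium flux fluorescence means stronger hERG block; nearly all actives have a fitted effect of over 50% in size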
# Conditions: U2OS BacMam hERG, FluxOR thallium flux fluorescence; series mostly up to 46.1 µM
# How it was run: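 Homogeneous FluxOR thallium flux assay using hERG-expressing U2OS cells (BacMam). Compound treatment about 10 minutes preceded stimulation; reduced fluorescence taken as channel block.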
# Potency means the concentration at half of the fitted maximal effect.
row,Structure (SMILES),Potency
1,CC(C)(C)c1o[nH]c(=O)c1CC(N)C(=O)O (stereo not drawn),inactive
2,C[C@]12CC[C@H](OS(=O)(=O)O)CC1=CC[C@@H]1[C@@H]2CC[C@]2(C)C(=O)CC[C@@H]12,inactive
3,COc1ccc2c(c1)[C@@]13CCCC[C@H]1[C@@H](C2)NCC3,11.2 µM (active)
